Calls of active or inactive are those of the source. Unless noted, the rule behind the calls is not given here.

For experiment [1], the system named is XIP peptide (Xip251-270) binding. Put plainly: small-molecule binders of XIP peptide, primary screen, biochemical, small-molecule microarray, fluorescence 635/667 nm, 0.1 µg/mL protein (AID 1182). Particulars: fluorescent protein binding, 635 nm, higher = more signal, called active from +8 up or from −8 down.
A further experiment relates to XIP peptide (Xip251-270). Put plainly: small-molecule binders of XIP peptide, primary screen, biochemical, small-molecule microarray, fluorescence 635/667 nm, 0.5 µg/mL protein (AID 1183). The settings on record: small-molecule microarray binding, fluorescence 635 nm; higher = more signal.
Experiment [2] can be described thus: Plasmodium falciparum growth inhibition, primary screen, strain 3D7, DAPI fluorescence, 100 nL (AID 1184).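 Note: parasites grown inside human red blood cells in medium with human serum.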 Particulars: P. falciparum 3D7 growth, 3 d, higher = more signal.
In experiment [3] the target is Homeobox protein Hox-A13 (Mus musculus) (UniProt Q62424). The experiment in a line: inhibitors of HoxA13-DNA binding, primary screen, biochemical, fluorescence polarization, labeled oligonucleotide (AID 1185). Particulars: 15 min, higher = more signal, called active from +8 up or from −8 down. On the technique in general: Polarisation of emitted light reports the rotation of a fluorescent probe.
Sequence of Homeobox protein Hox-A13 (Mus musculus) (Q62424 whole entry, looked up): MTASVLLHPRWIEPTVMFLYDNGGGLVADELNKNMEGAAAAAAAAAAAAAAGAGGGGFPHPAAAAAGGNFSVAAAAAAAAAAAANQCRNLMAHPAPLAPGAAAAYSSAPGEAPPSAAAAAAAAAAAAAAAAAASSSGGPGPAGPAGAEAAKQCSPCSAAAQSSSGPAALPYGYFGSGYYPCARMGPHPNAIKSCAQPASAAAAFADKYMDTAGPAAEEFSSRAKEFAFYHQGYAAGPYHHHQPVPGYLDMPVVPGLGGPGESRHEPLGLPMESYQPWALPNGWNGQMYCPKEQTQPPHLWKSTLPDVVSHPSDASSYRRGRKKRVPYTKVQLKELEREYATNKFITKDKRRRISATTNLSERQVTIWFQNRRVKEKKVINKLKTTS

Experiment [4] is described as follows: inhibitors of hydroxyurea-induced Chk1 phosphorylation, primary screen, imaging, HeLa, phospho-Chk1 antibody, percent positive cells (AID 1186). Particulars: hydroxyurea-induced phospho-Chk1 immunofluorescence imaging, higher = more signal.
Experiment [5] in a line: inhibitors of hydroxyurea-induced Chk1 phosphorylation, primary screen, imaging, HeLa, phospho-Chk1 nuclear intensity (AID 1187). Particulars: hydroxyurea-induced phospho-Chk1 immunofluorescence imaging, higher = more signal.

Take `COc1ccc(C(O)C2C=CC3C(=O)N(c4ccccc4)C(=O)C3N2Nc2ccccc2)c2ccccc12` (stereo not drawn): the composite z-score was 2.31 (inactive) in experiment [1] and 0.573 in the experiment with XIP peptide (Xip251-270). The z-score in experiment [2] is -0.182; in experiment [3] it was -1.28 (inactive); in experiment [4], -0.0153 (inactive); in experiment [5], -0.861 (inactive).
As for `CO[C@H]1O[C@H](CO)[C@@H](OC(=O)Nc2ccc(C(F)(F)F)cc2)[C@H](OC(=O)Nc2ccccc2)[C@@H]1OC(=O)Nc1ccccc1`, the composite z-score in experiment [1] is 0.384 (inactive); with XIP peptide (Xip251-270), 0.62. The z-score in experiment [2] was -0.0799; in experiment [3], -5.23 (inactive); in experiment [4] it was 0.666 (inactive); in experiment [5], 0.389 (inactive).
For the compound `COc1ccc(C(=O)Nc2cccc(CN3C(=O)[C@@]4(O[C@@H](CC(=O)N5Cc6ccccc6C[C@H]5CO)[C@H]([Si](C)(C)c5ccc(OC)cc5)[C@H]4C)c4ccccc43)c2)cc1`, the composite z-score in experiment [1] was 1.44 (inactive); in the experiment with XIP peptide (Xip251-270), 0.698. For the same compound, the z-score was -2.64 in experiment [2], -3.18 (inactive) in experiment [3], -0.0924 (inactive) in experiment [4] and 0.071 (inactive) in experiment [5].
As to `CC(C)OC(=O)C1=CCC(c2cccc(Cl)c2)O1` (stereo not drawn), the composite z-score in experiment [1] was 0.0142 (inactive); in the experiment on XIP peptide (Xip251-270), 0.677. Also, the z-score was -1.39 in experiment [2], -0.554 (inactive) in experiment [3], 0.147 (inactive) in experiment [4] and 0.0282 (inactive) in experiment [5].
Regarding `CCCC[C@@H]1C[C@H]1[C@@H](NC(=O)c1ccccc1)c1ccc(-c2ccccc2)cc1`, the composite z-score was 0.397 (inactive) in experiment [1] and -0.0572 in the experiment on XIP peptide (Xip251-270). Besides, the z-score in experiment [2] was -0.0371; in experiment [3], -3.63 (inactive); in experiment [4] it was -0.0528 (inactive); in experiment [5] it was 0.215 (inactive).
Turning to `C=CCC(OC(C)=O)[C@@H]1[C@@H](N(Cc2ccc(-c3ccccc3)cc2)C(=O)c2ccc(C)cc2)c2cc(OCCCO)ccc2N1C(=O)c1ccc2ccccc2n1` (stereo partly drawn), the composite z-score was -0.218 (inactive) in experiment [1] and -0.876 in the experiment on XIP peptide (Xip251-270). Also, the z-score was -0.62 in experiment [2], -1.29 (inactive) in experiment [3], -0.641 (inactive) in experiment [4] and -0.346 (inactive) in experiment [5].
Take `C[n+]1ccc2ccc(O)cc2c1`: the composite z-score in experiment [1] is 1.35 (inactive); in the experiment on XIP peptide (Xip251-270) it was 0.612. Further, the z-score is -0.901 in experiment [2], -8.11 (active) in experiment [3], 0.124 (inactive) in experiment [4] and 0.282 (inactive) in experiment [5].
Take `COC(=O)[C@@]1(Cc2ccc(F)cc2)[C@H]2c3cc(C(=O)N(C)C)n(CCc4c[nH]c5ccc(OC)cc45)c3C[C@H]2CN1C(=O)c1ccccc1`: the composite z-score in experiment [1] is 0.661 (inactive); with XIP peptide (Xip251-270) it was -0.21. For the same compound, the z-score in experiment [2] is -1.52; in experiment [3], -0.694 (inactive); in experiment [4], 0.737 (inactive); in experiment [5], 0.0892 (inactive).
On to `[N-]=[N+]=Nc1ccccc1[C@@H]1OC(c2ccc(OCCCO)cc2)=N[C@]1(CCS(=O)(=O)c1ccccc1)C(=O)O`, for which the composite z-score is 0.97 (inactive) in experiment [1] and 0.727 with XIP peptide (Xip251-270). The z-score is -1.19 in experiment [2], -4.69 (inactive) in experiment [3], -0.273 (inactive) in experiment [4] and -0.0293 (inactive) in experiment [5].
Consider `CC(C)[C@H]1COC(=O)N1C(=O)[C@H]1[C@@H](c2ccccc2)N(c2ccccc2)O[C@@H]1C`, for which the composite z-score is 0.223 (inactive) in experiment [1] and 0.267 in the experiment on XIP peptide (Xip251-270). Moreover, the z-score was 0.0321 in experiment [2], -3.46 (inactive) in experiment [3], -0.965 (inactive) in experiment [4] and -1.2 (inactive) in experiment [5].
Consider `O=C1O[C@@H](c2ccccc2)[C@@H](c2ccccc2)N2[C@@H](c3ccc(O)cc3)[C@]3(C(=O)Nc4ccccc43)[C@@H](C(=O)NC[C@H](O)c3ccccc3)[C@H]12`, for which the values for the composite z-score (in experiment [1]; in the experiment on XIP peptide (Xip251-270)) were 0.737 (inactive) and 0.232, respectively. Moreover, the z-score in experiment [2] is 1.15; in experiment [3], -5.08 (inactive); in experiment [4], -0.0877 (inactive); in experiment [5], -0.173 (inactive).
Take `C=CCC(OC(C)=O)[C@@H]1[C@@H](N(Cc2cc3ccccc3o2)C(=O)c2cccc3ccccc23)c2cc(OCCCO)ccc2N1C(=O)Cc1ccc2ccccc2c1` (stereo partly drawn): the values for the composite z-score (in experiment [1]; with XIP peptide (Xip251-270)) were -0.0088 (inactive) and -0.102, respectively. The z-score is -1.73 in experiment [2], -1.02 (inactive) in experiment [3], -0.394 (inactive) in experiment [4] and 0.15 (inactive) in experiment [5].
For `C=CC[C@@]1(C(N)=O)N=C(c2ccc(OCCCO)cc2)O[C@@H]1c1ccccc1N=[N+]=[N-]`, the values for the composite z-score (in experiment [1]; in the experiment with XIP peptide (Xip251-270)) were 0.868 (inactive) and 0.231, respectively. Also, the z-score is -1.73 in experiment [2], -6.09 (inactive) in experiment [3], -0.0626 (inactive) in experiment [4] and 0.0164 (inactive) in experiment [5].
